Screens as filed in PubChem BioAssay.
Mm-Cpn inhibitor: Inhibitors of TCP-1 ring complex (TRiC) of Methanococcus maripaludis (MmCpn): qHTS; Chaperonin Mm-Cpn (Methanococcus maripaludis); purified Mm-Cpn ATPase, ADP Transcreener TR-FRET; Potency, µM (top dose mostly 76.9 µM), for the others: at the highest dose activity, negative = inhibition, actives largely listed as inhibitors; 0.031% of 330,000 active; also: potency is read from the fitted curve at half-maximal effect; % is scaled to controls: 0 for no effect and ±100 for the full control effect; nearly all actives have a fitted effect of over 80% in size
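ATPase read-out: TR-FRET ADP immunoassay (anti-ADP Eu cryptate vs ADP-d2), ex 320 nm, em 590/665 nm; signal drops as ADP forms. Enzyme 25 nM, ATP 10 uM, 30 min at 37°C after 10 min compound preincubation.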
uPA generation: qHTS for Inhibitors of Cell Surface uPA Generation | Potency, µM (doses to about 38.3 µM), for inactives: at the highest dose activity change, negative = inhibition, actives largely listed as inhibitors | cell surface uPA generation assay, qHTS | AID 540303, 2011 | 0.31% of 330,000 active; active = well fitted inhibition curve with a large enough effect; inconclusive = small, poorly fitted or top-dose-only effect; inactive = no such curve, though single readings can be large or run the other way; tested in mouse RAW 264.7 cells; also: potency is read from the fitted curve at half-maximal effect; % is scaled to controls: 0 for no effect and ±100 for the full control effect; nearly all actives have a fitted effect of over 55% in size
CCT modulator: High-Throughput Screening for Modulators of Cytosolic Chaperonin Activity; purified chaperonin ATPase assay, HTRF ADP detection, 30 min; activity change, % (no concentration beside the values), hits read low; AID 651819, 2012; 0.3% of 360,000 active; in the data active = activity change below about -30%; also: % is scaled to controls: 0 for no effect and ±100 for the full control effect
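TRiC at 40 or 20 nM final (batch-dependent) in 30 mM Tris pH 7.4, 100 mM KCl, 5 mM MgCl2, 1 mM DTT, with compound at single 76 uM and 10 uM ATP, 30 min at 37 deg C. ADP detected by HTRF Transcreener, 665/615 ratio.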
GLP1R ag: qHTS of GLP-1 Receptor Agonists; 0.007% of 380,000 active; Potency, µM (series often up to 45.6 µM), for the others: at the top dose activation, usual class: activators; HEK293 GLP-1R CRE-luciferase, luminescence, 4-6 h; cells express a hypersensitive GLP-1R form; Glucagon-like peptide 1 receptor (Homo sapiens), P43220; also: potency is read from the fitted curve at half-maximal effect; % of control where 0% means no effect
Target sequence (P43220 whole entry, looked up): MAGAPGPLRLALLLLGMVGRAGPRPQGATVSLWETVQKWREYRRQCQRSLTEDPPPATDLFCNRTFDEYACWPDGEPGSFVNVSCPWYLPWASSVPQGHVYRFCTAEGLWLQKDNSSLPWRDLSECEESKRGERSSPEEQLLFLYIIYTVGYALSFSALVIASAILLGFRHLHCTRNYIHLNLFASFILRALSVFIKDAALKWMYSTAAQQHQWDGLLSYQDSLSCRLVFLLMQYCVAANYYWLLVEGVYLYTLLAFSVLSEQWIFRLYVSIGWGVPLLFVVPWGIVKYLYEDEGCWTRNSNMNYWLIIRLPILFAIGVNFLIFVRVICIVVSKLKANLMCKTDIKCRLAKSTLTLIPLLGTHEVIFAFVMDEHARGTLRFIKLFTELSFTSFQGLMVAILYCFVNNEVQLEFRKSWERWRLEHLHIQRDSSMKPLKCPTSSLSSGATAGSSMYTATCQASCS
GLP1R cytotox: qHTS of GLP-1 Receptor Inverse Agonists: Cytotox Screen. HEK293 cAMP-luciferase reporter cells, luminescence, 24 h. Potency, µM (series often up to 38.3 µM), for the others: at the highest dose activity change, negative = inhibition, usual class: inhibitors. 0.13% of 410,000 active. AID 624418, 2012;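 also: loss of luciferase light is scored as toxicity; potency is read from the fitted curve at half-maximal effect; % is scaled to controls: 0 for no effect and ±100 for the full control effect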
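Step one: seed cells (200 cells/uL, DMEM with 10% Nu serum, 1% pen-strep). Step two: 12-hour incubation at 37 deg C. Step three: pin 23 nL compound, incubate 24 hr. Step four: add luciferase reagent, read luminescence 12 min later.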
GLP1R inv ag: qHTS of GLP-1 Receptor Inverse Agonists (Inhibition Mode). Glucagon-like peptide 1 receptor (Homo sapiens), P43220. HEK293 GLP-1R CRE-luciferase, luminescence, 24 h; GLP-1R form is constitutively active. 1.6% of 410,000 active. Potency, µM (series often up to 38.3 µM), for inactives: at the top dose activity change, negative = inhibition, actives largely listed as inhibitors; also: potency is read from the fitted curve at half-maximal effect; % is scaled to controls: 0 for no effect and ±100 for the full control effect; nearly all actives have a fitted effect of over 55% in size
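Inverse agonists were sought by their lowering of basal cAMP reporter luciferase output in HEK293 cells stably carrying constitutively active human GLP-1R, after 24 h compound treatment.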
* marks the source's active call; other numbers are inactive results; ? = inconclusive; · = no result given; [ ] = another dose, or the depositor's remark. Hits are enriched below; roughly 2.2% of the tested compounds scored in any of these assays. Unless noted, calls follow the shape of the dose curve; as a rule, active = well fitted curve in the direction sought with a large enough effect; inconclusive = small, poorly fitted or top-dose-only effect, or another doubt; inactive = no such curve, though single readings can be large; an effect the other way counts as inactive or inconclusive.

SMILES	Mm-Cpn inhibitor	uPA generation	CCT modulator	GLP1R ag	GLP1R cytotox	GLP1R inv ag
C/C=C(\C)C(=O)N[C@@H](c1ccccc1)[C@@H](O)C(=O)O[C@H]1C[C@@]2(O)[C@@H](OC(=O)c3ccccc3)C3[C@](C)(C(=O)[C@H](OC(C)=O)C(=C1C)C2(C)C)[C@@H](O)C[C@H]1OC[C@@]31OC(C)=O (stereo partly specified)	-1%	-63%	-1	2%	-35%	-61%
Cc1ccc(SCC(=O)OCC(=O)N(CC(C)C)c2c(N)n(Cc3ccccc3)c(=O)[nH]c2=O)c(C)c1	-4%	-1%	-4	0%	?	?
CCOc1ccc(-c2cc(C)[n+](CCO)c(-c3ccc(OCC)cc3)c2)cc1	-8%	-7%	1	-3%	-16%	-24%
C=C1C(=O)O[C@@H]2C[C@@H](C)[C@@H]3C=CC(=O)[C@@]3(C)[C@@H](OC(C)=O)[C@H]12	0%	?	0	-23%	?	4.5µM*
CN1CCC23c4c5ccc(O)c4O[C@@H]2[C@H](O)C=CC3C1C5 (stereo partly specified)	0%	12%	-45*	3%	-3%	1%
COC(=O)C1=CN(c2ccc(C(C)(C)C)cc2)C(N)=C(C#N)C1c1cccc([N+](=O)[O-])c1 (stereo unspecified)	·	·	·	·	5%	?
COc1ccc2c(c1)C(c1ccc(N(CCCl)CCCl)cc1)=NCC2	·	-10%	-2	17%	-30%	10µM*
CC(C)Cn1cnc2c(c(-c3ccccc3)c(-c3ccccc3)n2Cc2ccco2)c1=N	1%	-8%	-5	-7%	?	3.2µM*
N#CC(C#N)=NNc1ccc([N+](=O)[O-])cc1	-13%	13%	2	-10%	?	2.2µM*
CC12CC(c3ccccc3O1)N(C(=O)c1ccco1)C(=S)N2c1ccc(F)cc1 (stereo unspecified)	0%	-7%	-1	-7%	?	10µM*
COC(=O)[C@@H]1N=C(c2ccc(OC)cc2)O[C@]12C(=O)N(Cc1ccc(OC)cc1)c1ccccc12	·	·	-47*	-3%	0%	?
CCCCCc1cc(O)c2c(c1)OC(C)(C)c1ccc(C)cc1-2	·	·	·	-2%	·	·
C[C@]12CCC(=O)C=C1CC[C@@H]1[C@H]3CC[C@](C)(O)[C@@]3(C)CC[C@@H]12	·	·	·	12%[96 µM]	·	·
O=C(Nc1ccc(Br)cc1)c1ccc(F)c(S(=O)(=O)N2CCCc3ccccc32)c1	·	·	·	·	-10%	3.2µM*
CO/C=C(/C(=O)OC)c1ccccc1Oc1cc(Oc2ccccc2C#N)ncn1	·	·	·	4%[96 µM]	·	·
COc1ccccc1CNc1nc(NCc2ccccc2SC)c2sccc2n1	·	·	-2	-1%	-26%	?
CC(=O)Nc1cccc(-c2csc(C(O)c3cccc(Cl)c3)n2)c1 (stereo unspecified)	·	·	-2	4%	-1%	?
CCOC(=O)[C@]12Cc3cc(OC)ccc3[C@H]1N(Cc1ccccc1)C(=O)c1ccccc12	·	-17%	0	-3%	-11%	?
Cc1cccc(-n2ncc3c(NCCCO)ncnc32)c1	-1%	1.8µM*	1	-3%	8%	-7%
CN(C)C(=O)Oc1ccc([N+](=O)[O-])cc1	-1%	0%	1	?	4%	2%
COc1cc(C2NCc3ccccc3-n3cccc32)ccc1O (stereo unspecified)	-1%	-2%	-6	-3%	-27%	10µM*
O=C(CNC(=O)OCc1ccccc1)Nc1ccc(Br)cc1C(=O)c1ccccc1	0%	1%	0	-9%	-27%	11µM*
